# High-throughput results as filed in PubChem.
# Cycloheximide cs – counter-screen for Shiga toxin inhibitors: cycloheximide protein synthesis inhibition | cell reporter, cycloheximide protein synthesis inhibition counterscreen | max response, % | 300,000 tested, 12% active; in the data active = max response mostly above about 13%, no sharp cut-off; inactive = mostly below about 14%; note: read at 38.3 µM for the half of the compounds with a filed dose; 0% is about no effect
# Pf growth 96h – inhibits malaria parasite growth, 96 h. P. falciparum luciferase reporter growth, 96 h. Potency, µM (titrated, usually from 28.7 µM), without a hit: at the highest dose activity change, negative = inhibition, most hits filed as inhibitors. 320,000 tested, 6.9% active; note: potency is the fitted concentration of half-maximal effect; % is set by controls: 0 for no effect and ±100 for the full control effect
#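 Luminescence readout: decreased luciferase signal marks inhibited growth of reporter-expressing P. falciparum in infected red cells (2% hematocrit, 0.05% parasitemia final), exposed to compound two generations (96 h, 37 C, 5% CO2).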
# Pf growth 48h – inhibits P. falciparum growth in the first generation, 48 h; Potency, µM (top dose mostly 28.7 µM), inactives show at the highest dose activity change, negative = inhibition, usual class: inhibitors; P. falciparum luciferase growth in erythrocytes, 48 h; 310,000 tested, 5.9% active; AID 504832; note: potency is the fitted concentration of half-maximal effect; % is set by controls: 0 for no effect and ±100 for the full control effect
#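 Growth was read as firefly luciferase luminescence after a 48 h, 37 C, 5% CO2 exposure of compounds to reporter-bearing P. falciparum cultures (0.1% parasitemia, 2% hematocrit final) in Albumax-supplemented RPMI 1640.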
# AMA1 RON2 block – disrupts binding of P. falciparum AMA1 to RON2; AlphaScreen AMA1-biotinylated RON2 peptide binding; Potency, µM (highest dose often 58.2 µM), for inactives: at the highest dose activity change, negative = inhibition, most hits filed as inhibitors; 360,000 tested, 0.2% active; AID 720542;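 note: potency is the fitted concentration of half-maximal effect; 0% = vehicle wells and -100% = peptide control; nearly all actives have a fitted effect of over 45% in size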
#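 AMA1 (3D7) with his tag at 25 nM final met compounds first, then biotinylated RON2 peptide at 25 nM; detection used donor plus acceptor beads, 10 µg/mL apiece, read by AlphaScreen after 30 min at room temperature.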
# Shiga inhibitor – Shiga toxin inhibition | AID 2315 | 290,000 tested, 9.2% active | inhibition, % at 38.7 µM | Vero cells, Shiga toxin protein synthesis inhibition reporter; in the data active = inhibition mostly above about 28%, no sharp cut-off; inactive = mostly below about 43%; note: 0% is about no effect
# HCV inhibitor – inhibitors of hepatitis C virus infection. Huh7.5.1 HCVcc-Cre infection, luciferase reporter, 44 h. Potency, µM (series often up to 41.8 µM), inactives show top-dose activity change, negative = inhibition, actives largely listed as inhibitors. 340,000 tested, 3.4% active. AID 651820; note: potency is the fitted concentration of half-maximal effect; % is set by controls: 0 for no effect and ±100 for the full control effect
#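 After 44 h co-culture of compound, cells and HCVcc-Cre (~0.5 moi), substrate is added for 15 min at room temperature and luciferase measured over 15 sec. Cells were seeded at 1,000/well and pre-cultured 4 h.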
# * = called active by the depositor; u = inconclusive; x = no result given; [ ] = dose if it differs, or a comment. Most compounds without a hit are left out; they make up all but 21% or so of the library. Unless noted, calls come from the whole dose curve; as a rule, active = well fitted curve in the direction sought with a large enough effect; inconclusive = small, poorly fitted or top-dose-only effect, or another doubt; inactive = no such curve, though single readings can be large; an effect the other way counts as inactive or inconclusive.
SMILES,Cycloheximide cs,Pf growth 96h,Pf growth 48h,AMA1 RON2 block,Shiga inhibitor,HCV inhibitor
Cc1sc2ncnc(N3CCN(Cc4ccccc4)CC3)c2c1-c1ccccc1,-7.6,10.4µM*,11.7µM*,-2.3%,0.2,u
O=C(c1cccc(F)c1)N(Cc1nc2ccccc2c(=O)[nH]1)C1CCCC1,9.4,u,6.57µM*,75.8%,-4.5,0.5%
O=C1NC(=O)N(Cc2ccco2)C(=O)/C1=C/C=C/c1ccco1,-0.1,u,11.8%,u,-3.8,-1.1%
Cc1ccc(NC(=O)CSC(C)C(=O)OCC(=O)N2CCN(C(=O)c3ccco3)CC2)cc1 (configuration not stated),x,0.1%,7.6%,-6.7%,x,10.9%
COc1ccc(C2/C=C\CN(S(=O)(=O)c3ccc4ccccc4c3)CC(=O)N2Cc2ccc(F)cc2)cc1 (configuration not stated),14.1,u,13.1µM*,5.4%,-2.3,u
NC(=O)NC(CC(=O)NNC(=O)c1cccs1)c1ccc(Cl)cc1 (configuration not stated),x,x,x,47.6%,x,2.3%
Cc1ccc(S(=O)(=O)N2CCOCC2)c2nsnc12,-5.3,31.2%,x,-8.2%,-16.6,2.0%
CC1CCc2sc3ncnc(N4CCN(C)CC4)c3c2C1 (configuration not stated),-2.6,-22.5%,u,-8.6%,-2.8,-14.9%
CN(C(=O)CSc1nc2[nH]ncc2c(=O)[nH]1)c1ccccc1,x,7.3%,4.7%,7.4%,x,-20.1%[8.37 µM]
CC(=O)c1cccc(NC(=O)NNC(=O)c2ccc(-c3ccccc3)cc2)c1,1.2,0.0%,3.4%,18.2%,-6.2,4.9%
CSCC[C@H](NC(=O)[C@H](CC(C)C)NC(=O)[C@@H]1CCCN1C(=O)[C@H](Cc1ccccc1)NC(=O)[C@H](Cc1ccccc1)NC(=O)[C@H](CCC(N)=O)NC(=O)[C@H](CCC(N)=O)NC(=O)[C@@H]1CCCN1C(=O)[C@H](CCCCN)NC(=O)[C@@H]1CCCN1C(=O)[C@@H](N)CCCN=C(N)N)C(N)=O,0.4,x,x,x,2.2,x
COc1ccc(NC(=O)C2(C)CCN2CCOc2ccccc2)cc1OC (configuration not stated),x,x,x,7.2%,x,x
COc1ccc(CNC(=O)C/C(C)=N/NC(=O)c2ccc(OC)cc2OC)cc1,14.5,-1.6%,4.0%,69.1%,47.1*,u
O=C1NC[C@H](CCCCN2C[C@H](Cc3ccc(O)cc3)N(Cc3ccccc3)C(=O)C2=O)N(CC2CCCCC2)C1=O,x,x,x,-2.8%,x,x
Cn1cnnc1SCCOc1ccc(Cl)cc1,15.3*,-19.1%,2.5%,-0.1%,88.3,26.4%
COCc1ccc(C(=O)N(C)C2CCCN(Cc3ccccc3F)C2)o1 (configuration not stated),3.3,2.94µM*,u,-3.1%,-2.5,-29.7%
Cn1cnnc1SCCC(=O)Nc1ccc(Cl)cc1,1.0,16.1%,31.0%,-1.0%,12.1,-3.5%
COc1ccc(NC(=O)COc2ccc(-n3cnnn3)cc2)cc1OC,x,u,4.2%,-4.0%,x,u
NS(=O)(=O)c1ccc(CNS(=O)(=O)c2cccc3nonc23)cc1,-2.9,44.1%,5.8%,-9.7%,-6.2,9.9%
C/C(=N\Nc1ccccn1)c1ccc(C(C)C)cc1,46.6*,u,u,-9.7%,104.2*,u
COc1ccc([N+](=O)[O-])c(OC)c1C(=O)Nc1ccc(F)cc1F,-2.5,74.2%,18.2%,10.0%,5.0,1.2%
CCc1c(C)nc2[nH]ncn2c1=O,x,x,x,3.0%,x,16.8%
COc1ccccc1C(=O)NC(=S)Nc1ccccc1N1CCCC1,27.6*,3.7µM*,24.3%,x,30.9,x
Cc1noc(C)c1C(=O)Nc1nc2ccc(S(C)(=O)=O)cc2s1,1.8,-27.3%,14.9%,-4.2%,32.0,-28.0%
COc1ccccc1CNS(=O)(=O)c1cc2c3c(c1)CCN3C(=O)CC2,x,6.3%,u,-2.5%,x,-9.9%
CCOc1ccc2nc(SCC(=O)N(CCOC)c3c(N)n(Cc4ccccc4)c(=O)[nH]c3=O)[nH]c2c1,x,-22.3%,u,-18.0%,x,u
C=CCN1C(=O)C(Cc2ccc(C)cc2)S/C1=N/N=C/c1ccco1 (configuration not stated),12.4,u,u,-7.8%,21.2,-12.1%
O=C1C(Cl)=C(N2CCCCCC2)C(=O)N1c1ccccc1,25.2*,-13.4%,-26.1%,34.8%,45.6,-14.3%
